The entries come from a sample that favours hits as a whole.
VACV Venus inh = vaccinia inhibition (Venus reporter). Vaccinia virus Venus reporter expression, fluorescence. Potency, µM (top dose mostly 36.5 µM), hits mostly inhibitors. 330,000 tested, 0.46% active; calls by dose curve; tested in A549 cells; further: nearly all actives have a fitted effect of over 30% in size
Vaccinia mCherry = vaccinia inhibition (mCherry reporter) | Vaccinia virus mCherry reporter infection, fluorescence | Potency, µM (highest dose often 36.5 µM), hits mostly inhibitors | 310,000 tested, 0.63% active | AID 720579; calls by dose curve; tested in A549 cells; further: nearly all actives have a fitted effect of over 35% in size
MARV entry inh = blocks Marburg virus binding to or entry into cells | Marburg virus pseudotyped entry inhibition, cell reporter | Potency, µM (titrated, usually from 37.8 µM), actives largely listed as inhibitors | 300,000 tested, 1.8% active; calls by dose curve; tested in HEK293 cells
LASV entry inh = blocks Lassa virus binding to or entry into cells. Lassa virus pseudotype entry inhibition, cell reporter. Potency, µM (top dose mostly 37.9 µM), hits mostly inhibitors. 300,000 tested, 1.2% active; calls by dose curve; tested in HEK293 cells; further: nearly all actives have a fitted effect of over 50% in size
Shiga toxin inh = inhibitors of Shiga toxin in Vero cells; 290,000 tested, 9.2% active; Vero cells, Shiga toxin protein synthesis inhibition reporter; inhibition, % at 38.7 µM; in the data active means inhibition mostly above about 28%, no sharp cut-off; inactive means mostly below about 43%
CHX counter = counter-screen for Shiga toxin inhibitors: cycloheximide protein synthesis inhibition; 300,000 tested, 12% active; AID 2314; cell reporter, cycloheximide protein synthesis inhibition counterscreen; max response, %; in the data active means max response mostly above about 13%, no sharp cut-off; inactive means mostly below about 14%; further: read at 38.3 µM for the half of the compounds with a filed dose
Hits are given with their value.

`O=C(c1cc2nc(-c3cccs3)cc(C(F)(F)F)n2n1)N1CCCc2ccccc21` gave VACV Venus inh inactive, Vaccinia mCherry inactive, MARV entry inh inconclusive, LASV entry inh inconclusive, Shiga toxin inh inactive and CHX counter 20.
COc1cc(-c2ccc3c(=O)c4ccccc4sc3c2)cc(OC)c1OC was read as VACV Venus inh 14µM and Vaccinia mCherry inactive.
Screening COc1ccc(-c2nc(C(N)=O)c3c(n2)n(-c2ccccc2OC)c(=O)n3C)c(OC)c1 returned VACV Venus inh inactive, Vaccinia mCherry inactive and LASV entry inh inactive.
Screening CC1=NN(c2nc(-c3ccc(C)cc3)cs2)C(=O)C1N=Nc1ccc(C(N)=O)cc1 (stereo not given) returned VACV Venus inh inactive, Vaccinia mCherry inconclusive, MARV entry inh 6.51µM, LASV entry inh 4.61µM, Shiga toxin inh inactive and CHX counter 14.9.
`Clc1ccc2nc(CSc3ncn[nH]3)cn2c1` gave VACV Venus inh inactive, Vaccinia mCherry inactive, MARV entry inh inconclusive, LASV entry inh inactive, Shiga toxin inh inactive and CHX counter 15.
C=CCc1ccc(OCCCCNC(C)CC)c(OC)c1 (stereo not given) was read as VACV Venus inh inactive, Vaccinia mCherry inactive, MARV entry inh inconclusive, LASV entry inh inactive, Shiga toxin inh inactive and CHX counter inactive.
`Cc1cc(-n2nc(C)cc2C)n2nc(C)c(-c3ccc(Cl)cc3)c2n1` gave MARV entry inh inconclusive, LASV entry inh inactive, Shiga toxin inh inactive and CHX counter inactive.
`O=C(/C=C/Nc1ccccc1O)c1ccco1` gave VACV Venus inh inactive, Vaccinia mCherry inconclusive, MARV entry inh inactive, LASV entry inh inactive, Shiga toxin inh 63 and CHX counter 38.
`CCN(C(=O)CCS(=O)(=O)c1cccc2nonc12)c1ccc(F)cc1` gave VACV Venus inh inactive, Vaccinia mCherry inactive, MARV entry inh inactive, LASV entry inh inactive, Shiga toxin inh inactive and CHX counter inactive.
CC1CCN(C(=O)c2cc(-c3ccccc3O)on2)CC1 was read as VACV Venus inh inactive, Vaccinia mCherry inactive, Shiga toxin inh 85 and CHX counter 39.
`O=[N+]([O-])c1ccc(S(=O)(=O)c2cccc(C(F)(F)F)c2)nc1` gave VACV Venus inh inconclusive, Vaccinia mCherry inactive, MARV entry inh 11.2µM and LASV entry inh inconclusive.
Screening O=C(C1CCN(S(=O)(=O)c2cccs2)CC1)N1CCCC(C(F)(F)F)C1 (stereo not given) returned VACV Venus inh inactive, Vaccinia mCherry inactive, MARV entry inh inactive, LASV entry inh inactive, Shiga toxin inh inactive and CHX counter 17.
CC(C)c1ccc(NS(=O)(=O)c2ccc3[nH]cc(C(=O)NCC4CCCO4)c(=O)c3c2)cc1 (stereo not given) was read as VACV Venus inh inactive, Vaccinia mCherry inactive, MARV entry inh inactive and LASV entry inh inactive.
Screening COc1ccc(N2C(=O)CS(=O)(=O)C23C(=O)N(Cc2ccccc2F)c2ccccc23)cc1Cl (stereo not given) returned VACV Venus inh inactive, Vaccinia mCherry inactive and LASV entry inh inactive.
Screening Cc1cccc2c(C(O)c3cn(C)c4ccccc34)c[nH]c12 (stereo not given) returned VACV Venus inh inactive and Vaccinia mCherry inactive.
For Cc1ccc(NCC(=O)N=Nc2c(O)n(C)c3ccccc23)cc1 the results were VACV Venus inh inactive, Vaccinia mCherry inactive, MARV entry inh inconclusive, LASV entry inh inconclusive, Shiga toxin inh 56.1 and CHX counter 15.0.
For Cc1ccc(/C=C/c2nc3ccccc3s2)s1 the results were VACV Venus inh inactive, Vaccinia mCherry inactive, MARV entry inh inconclusive, LASV entry inh 6.3µM, Shiga toxin inh inactive and CHX counter 24.
CCN1C(=NCc2cccc(C(F)(F)F)c2)N[C@@H](c2cccc(C(F)(F)F)c2)C(C(=O)OC)=C1C was read as VACV Venus inh inconclusive and Vaccinia mCherry inactive.
Screening CC(=O)N(c1ccc(Cl)cc1)C1SC(=O)N(c2ccc(C)cc2)C1=O (stereo not given) returned VACV Venus inh inactive and Vaccinia mCherry inactive.
`CCCCCc1ccc(OCCC[n+]2ccccc2)c(CCCCC)c1` gave VACV Venus inh 10µM, Vaccinia mCherry 10µM, MARV entry inh 7.08µM, LASV entry inh inconclusive, Shiga toxin inh inactive and CHX counter inactive.
For CCCCOc1ccc(C(=O)NCCCC(=O)N2CCCCC2)cc1 the results were VACV Venus inh inactive, Vaccinia mCherry inactive, MARV entry inh inactive, LASV entry inh inconclusive, Shiga toxin inh inactive and CHX counter inactive.
For CC1=NN(C(N)=S)C(=O)C1N=Nc1cccc(Cl)c1 (stereo not given) the results were Shiga toxin inh 78.9 and CHX counter 44.0.
`CC(C)(C)c1cc(CCC(=O)NCCc2ccccn2)cc(C(C)(C)C)c1O` gave VACV Venus inh inactive, Vaccinia mCherry inactive, MARV entry inh inactive, Shiga toxin inh inactive and CHX counter inactive.
Screening Cc1occc1C(=O)N/N=C/C=C/c1ccccc1 returned MARV entry inh inconclusive, LASV entry inh inconclusive, Shiga toxin inh inactive and CHX counter 41.
Screening O=C(O)/C=C/C(=O)NCc1csc2ccccc12 returned Shiga toxin inh inactive and CHX counter inactive.
`c1ccc(CSc2nnc(Cc3ccccc3)o2)cc1` gave VACV Venus inh inactive, Vaccinia mCherry inactive, MARV entry inh inactive, LASV entry inh inactive, Shiga toxin inh 53.7 and CHX counter 40.3.
O=C(Nc1ccc(Cl)cc1)c1ccco1 was read as VACV Venus inh inactive, Vaccinia mCherry inconclusive, MARV entry inh inconclusive, LASV entry inh inactive, Shiga toxin inh inactive and CHX counter 33.
Cc1ccc(OCC(=O)N2CCCCC2)c(Br)c1 was read as MARV entry inh inactive, LASV entry inh inactive, Shiga toxin inh 63 and CHX counter 38.
`CCN1CCN(C(c2ccccn2)c2c(NC(=O)c3ccccc3)sc(C)c2C)CC1` (stereo not given) gave VACV Venus inh inactive, Vaccinia mCherry inconclusive, MARV entry inh 10µM, LASV entry inh inconclusive, Shiga toxin inh inactive and CHX counter inactive.
For CCOC(=O)c1c(NC(=O)C(C)Sc2cn(CCNC(=O)c3c(F)cccc3F)c3ccccc23)sc2c1CCC2 (stereo not given) the results were VACV Venus inh inactive, Vaccinia mCherry inactive, MARV entry inh 7.9µM and LASV entry inh inactive.
Screening COc1cccc(NC(=O)CCc2nc(-c3cccs3)no2)c1 returned VACV Venus inh inactive, Vaccinia mCherry inactive, MARV entry inh inactive, LASV entry inh inactive, Shiga toxin inh inactive and CHX counter inactive.
`COc1ccc(-n2c(CC3C(=O)N(C)c4ccc(C)cc43)nc3ccccc3c2=O)cc1` (stereo not given) gave VACV Venus inh inactive, Vaccinia mCherry inactive, MARV entry inh inactive and LASV entry inh inactive.
`C/C(CC(=O)Nc1cc(Cl)ccc1Cl)=N\NC(=O)c1ccco1` gave VACV Venus inh inactive, Vaccinia mCherry inactive, MARV entry inh inactive, LASV entry inh inactive, Shiga toxin inh 82.6 and CHX counter 51.1.
Cc1nc(NC(=O)/C=C/c2ccccc2)sc1C(=O)Nc1ccccc1 was read as MARV entry inh inactive, LASV entry inh inactive, Shiga toxin inh inactive and CHX counter inactive.
Screening CCN(CC(=O)Nc1cccc(C(C)=O)c1)S(=O)(=O)c1ccc(OC)cc1 returned VACV Venus inh inactive, MARV entry inh inconclusive, LASV entry inh inactive, Shiga toxin inh inactive and CHX counter inactive.
Screening C/C(Cl)=C\Cn1c(O)c(N=NC(N)=S)c2ccccc21 returned VACV Venus inh inconclusive, Vaccinia mCherry 0.316µM, MARV entry inh 10µM, LASV entry inh inactive, Shiga toxin inh inactive and CHX counter inactive.
